According to PubChem BioAssay (NCI):
Compounds without any hit were thinned out: in the full panel of roughly 79,000, 15% have a hit. Values without a mark were called inactive. Active and inactive are the calls of the source. No stated cut-off is given here; in the data, active means growth inhibition above about 70%; inactive means the rest.

What was measured:
[1] = NCI Yeast Anticancer Drug Screen. Data for the rad52 strain (AID 147);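 further: 0% = growth of vehicle-treated control cultures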; details: S. cerevisiae rad52 mutant growth inhibition, hits give high values
Outline: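 Yeast strain carrying a DNA damage repair alteration was exposed to test compounds. Growth inhibition was measured relative to vehicle-treated controls.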

[2] = NCI Yeast Anticancer Drug Screen. Data for the wt1 strain (AID 149);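 further: 0% = growth of vehicle-treated wt1 cultures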; details: S. cerevisiae wt1 strain (SPY 50644) growth inhibition, hits give high values
Outline: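 Measured: growth of wt1 yeast under compound versus vehicle treatment, reported as inhibition.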

[3] = NCI Yeast Anticancer Drug Screen. Data for the rad50EPP+ strain (AID 151);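 further: 0% = growth of vehicle-treated control cultures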; details: S. cerevisiae rad50 mutant strain, hits give high values
Outline: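 Yeast strain carrying rad50 alteration (rad50EPP+) exposed to compounds; growth inhibition measured relative to vehicle-treated controls.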

[4] = NCI Yeast Anticancer Drug Screen. Data for the mgt1 strain (AID 153); details: S. cerevisiae mgt1 mutant growth inhibition, hits give high values
Outline: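 Yeast mgt1 strain (DNA repair/cell-cycle alteration panel) exposed to compounds; growth inhibition measured relative to vehicle-treated controls.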

[5] = NCI Yeast Anticancer Drug Screen. Data for the rad50 strain (AID 155);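 further: 0% = growth of vehicle-only cultures of the same strain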; details: S. cerevisiae rad50 strain growth inhibition, hits give high values
Outline: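 Growth of the mutant yeast was measured after compound exposure and referenced to vehicle-treated cultures.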

[6] = NCI Yeast Anticancer Drug Screen. Data for the mec2-1 strain (AID 157); details: S. cerevisiae mec2-1 strain, hits give high values
Outline: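 mec2-1 yeast strain, carrying an alteration in DNA damage repair or cell cycle control, was exposed to compounds; growth inhibition was measured relative to vehicle-treated controls.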

[7] = NCI Yeast Anticancer Drug Screen. Data for the rad14 strain (AID 159);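 further: 0% = growth of vehicle-treated control cultures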; details: S. cerevisiae rad14 strain growth inhibition, hits give high values
Outline: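 Here, inhibition of yeast growth was measured after compound exposure, using a strain with a genetic defect in DNA damage repair and vehicle-treated cultures as the reference.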

[8] = NCI Yeast Anticancer Drug Screen. Data for the sgs1 mgt1 strain (AID 161);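 further: 0% = growth of cultures given vehicle only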; details: S. cerevisiae sgs1 mgt1 strain, hits give high values
Outline: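 Compounds are added to genetically altered yeast, and growth is compared with cultures given vehicle alone to give percent inhibition.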

[9] = NCI Yeast Anticancer Drug Screen. Data for the CLN2oe strain (AID 163);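 further: 0% = growth of vehicle-only control cultures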; details: S. cerevisiae CLN2oe strain, hits give high values
Outline: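 Yeast cells carrying a defined cell-cycle control alteration were exposed to test compounds. Growth inhibition was scored against vehicle-treated control cultures.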

[10] = NCI Yeast Anticancer Drug Screen. Data for the cln2 rad14 strain (AID 165);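 further: 0% = growth equal to vehicle treated cultures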; details: S. cerevisiae cln2 rad14 strain, hits give high values
Outline: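 Yeast carrying cln2 and rad14 alterations (cell cycle control and DNA damage repair) were exposed to compounds. Growth inhibition was measured against vehicle-treated controls.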

[11] = NCI Yeast Anticancer Drug Screen. Data for the bub3 strain (AID 167); details: S. cerevisiae bub3 mutant strain, hits give high values
Outline: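 Whole-cell yeast assay. The mutant strain was incubated with compounds, and growth inhibition was determined by comparison with vehicle-treated cells.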

[12] = NCI Yeast Anticancer Drug Screen. Data for the wt2 strain (AID 169);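 further: 0% = growth of vehicle-treated yeast cultures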; details: S. cerevisiae wt2 strain growth inhibition, hits give high values
Outline: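 Yeast cells were exposed to test compounds, and growth inhibition was measured relative to vehicle-treated controls.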

[13] = NCI Yeast Anticancer Drug Screen. Data for the mlh1 strain (AID 171);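 further: 0% = growth of vehicle-treated control cultures of the same strain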; details: S. cerevisiae mlh1 strain growth inhibition, hits give high values
Outline: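 Yeast carrying a defined genetic alteration in DNA damage repair or cell cycle control were exposed to test compounds. Growth inhibition was measured relative to vehicle-treated controls.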

[14] = NCI Yeast Anticancer Drug Screen. Data for the sgs1 strain (AID 173);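 further: 0% = growth of vehicle-only control cultures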; details: S. cerevisiae sgs1 mutant, hits give high values
Outline: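 Yeast mutant strains carrying defined defects in DNA damage repair or cell cycle control were exposed to test compounds. Growth inhibition was scored against vehicle-treated controls.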

[15] = NCI Yeast Anticancer Drug Screen. Data for the mlh1 rad18 strain (AID 175); details: S. cerevisiae mlh1 rad18 strain growth inhibition, hits give high values
Outline: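 Growth inhibition of the yeast strain was measured after compound exposure and expressed relative to vehicle-treated controls. The strain carries defined defects in DNA damage repair.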

[16] = at 5.0 µM (retest, dose inferred, filed as 0.5)
[17] = at 50.0 µM (retest, dose inferred, filed as 5.0)

Question: What does the source list for `CN1CCN(C(=O)c2cccc3cccc(C(=O)O)c23)CC1`?
Answer: growth inhibition ([1]; at 1.2 µM): 11%; growth inhibition ([1]; at 3.7 µM): 10%; growth inhibition ([1]; at 11.0 µM): 7%; growth inhibition ([1]; at 33.0 µM): 38%; growth inhibition ([1]; at 100.0 µM): 97% (active); growth inhibition ([2]; at 1.2 µM): 6%; growth inhibition ([2]; at 3.7 µM): 9%; growth inhibition ([2]; at 11.0 µM): 11%; growth inhibition ([2]; at 33.0 µM): 12%; growth inhibition ([2]; at 100.0 µM): 33%; growth inhibition ([3]; at 1.2 µM): 15%; growth inhibition ([3]; at 3.7 µM): 12%; growth inhibition ([3]; at 11.0 µM): 10%; growth inhibition ([3]; at 33.0 µM): 36%; growth inhibition ([3]; at 100.0 µM): 72% (active); growth inhibition ([4]; at 1.2 µM): 4%; growth inhibition ([4]; at 3.7 µM): 12%; growth inhibition ([4]; at 11.0 µM): 11%; growth inhibition ([4]; at 33.0 µM): 23%; growth inhibition ([4]; at 100.0 µM): 99% (active); growth inhibition ([5]; at 1.2 µM): 9%; growth inhibition ([5]; at 3.7 µM): 9%; growth inhibition [5, 16]: -12%; growth inhibition ([5]; at 11.0 µM): 8%; growth inhibition ([5]; at 33.0 µM): 61%; growth inhibition [5, 17]: 84% (active); growth inhibition ([5]; at 50.0 µM): 85% (active); growth inhibition ([5]; at 100.0 µM): 99% (active); growth inhibition ([6]; at 1.2 µM): 10%; growth inhibition ([6]; at 3.7 µM): 12%; growth inhibition [6, 16]: -19%; growth inhibition ([6]; at 11.0 µM): 13%; growth inhibition ([6]; at 33.0 µM): 23%; growth inhibition [6, 17]: 1%; growth inhibition ([6]; at 50.0 µM): 97.7% (active); growth inhibition ([6]; at 100.0 µM): 99% (active); growth inhibition ([7]; at 1.2 µM): 12%; growth inhibition ([7]; at 3.7 µM): 11%; growth inhibition ([7]; at 11.0 µM): 14%; growth inhibition ([7]; at 33.0 µM): 32%; growth inhibition ([7]; at 100.0 µM): 98% (active); growth inhibition [8, 16]: -14%; growth inhibition [8, 17]: 88% (active); growth inhibition ([8]; at 50.0 µM): 77.6% (active); growth inhibition ([9]; at 1.2 µM): 13%; growth inhibition ([9]; at 3.7 µM): 15%; growth inhibition ([9]; at 11.0 µM): 14%; growth inhibition ([9]; at 33.0 µM): 32%; growth inhibition ([9]; at 100.0 µM): 97% (active); growth inhibition [10, 16]: -10%; growth inhibition [10, 17]: 6%; growth inhibition ([10]; at 50.0 µM): 38.6%; growth inhibition ([11]; at 1.2 µM): 12%; growth inhibition ([11]; at 3.7 µM): 15%; growth inhibition [11, 16]: 25%; growth inhibition ([11]; at 11.0 µM): 16%; growth inhibition ([11]; at 33.0 µM): 33%; growth inhibition [11, 17]: 89% (active); growth inhibition ([11]; at 50.0 µM): 51.8%; growth inhibition ([11]; at 100.0 µM): 97% (active); growth inhibition ([12]; at 1.2 µM): -6%; growth inhibition ([12]; at 3.7 µM): -4%; growth inhibition ([12]; at 11.0 µM): -7%; growth inhibition ([12]; at 33.0 µM): -8%; growth inhibition ([12]; at 100.0 µM): 98% (active); growth inhibition ([13]; at 1.2 µM): 8%; growth inhibition ([13]; at 3.7 µM): 9%; growth inhibition ([13]; at 11.0 µM): 10%; growth inhibition ([13]; at 33.0 µM): 29%; growth inhibition ([13]; at 100.0 µM): 100% (active); growth inhibition ([14]; at 1.2 µM): -14%; growth inhibition ([14]; at 3.7 µM): -21%; growth inhibition ([14]; at 11.0 µM): -13%; growth inhibition ([14]; at 33.0 µM): 16%; growth inhibition ([14]; at 100.0 µM): 100% (active); growth inhibition [15, 16]: -30%; growth inhibition [15, 17]: 99% (active); growth inhibition ([15]; at 50.0 µM): 9.9%
